SF1 inhibitor = SF-1 (human) inhibition. Q13285. CHO-K1 Gal4-SF-1 LBD luciferase reporter. inhibition, % at 10 µM. 0.55% of 65,000 active. AID 525;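 active = inhibition above the mean inhibition of all tested compounds plus 3 SD, cut at about 48% in these data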;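 also: 0% = SF-1 transfected cells with DMSO and 100% = mock-transfected cells lacking SF-1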
Target sequence (Q13285 whole entry, looked up, the tested form may be a part): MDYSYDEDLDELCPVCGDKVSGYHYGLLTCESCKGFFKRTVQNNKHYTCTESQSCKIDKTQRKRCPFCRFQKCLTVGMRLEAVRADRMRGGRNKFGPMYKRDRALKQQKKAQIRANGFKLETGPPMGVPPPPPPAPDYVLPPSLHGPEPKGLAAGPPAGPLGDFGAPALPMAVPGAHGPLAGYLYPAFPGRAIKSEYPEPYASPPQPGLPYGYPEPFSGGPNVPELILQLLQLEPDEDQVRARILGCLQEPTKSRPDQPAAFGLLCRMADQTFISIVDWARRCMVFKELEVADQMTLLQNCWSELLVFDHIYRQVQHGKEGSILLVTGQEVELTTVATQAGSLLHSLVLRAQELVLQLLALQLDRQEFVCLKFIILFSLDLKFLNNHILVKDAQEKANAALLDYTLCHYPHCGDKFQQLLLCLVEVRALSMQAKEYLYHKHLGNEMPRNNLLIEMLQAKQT
An asterisk follows results filed as active. Shown is part of a subset that was picked to be rich in hits.

SMILES | SF1 inhibitor
CC(=NCC1CCCO1)c1c(O)n(-c2ccc(Cl)cc2)c(=O)[nH]c1=O (stereo unspecified) | 11
COc1cccc(-c2cc(C(F)(F)F)n3nc(C(=O)N4CCC5(CC4)OCCO5)cc3n2)c1 | -2
Cc1cccc(N2CCc3c2nc2ccccc2c3N)c1 | 6
CCOc1cc2[nH]c(=S)n(CCCC(=O)N3CCC4(CC3)OCCO4)c(=O)c2cc1OCC | -4
COC(=O)CC1NC2CCCCC2NC1=O (stereo unspecified) | -14
CCOP1(=S)Oc2cc3c(cc2C(C(=O)OC)(C(F)(F)F)O1)OCO3 (stereo unspecified) | -1
C[C@@]1(CO)[C@H](O)CC[C@@]2(C)[C@H]1CC[C@H]1C[C@@H]3C[C@@]12CC[C@]3(O)CO | 84*
C[C@]12CCC(=O)C=C1CCC1C2CC[C@@]2(C)C1CC[C@@]2(O)CC#N (stereo partly specified) | -14
CC(C)NS(=O)(=O)c1ccc(OCC(=O)N2CCN(Cc3ccccc3)CC2)c(Cl)c1 | 17
Cc1c2ccncc2c(C)c2c1[nH]c1ccccc12 | 76*
COC(=O)c1ccc(N2C(=O)CC(N3CCC(n4c(=O)[nH]c5ccccc54)CC3)C2=O)cc1 (stereo unspecified) | 54*
COc1cc(CN2CCN(c3cc(C)ccc3C)CC2)ccc1O | 67*
COCCn1cc(C(=O)N2CCC3(CC2)OCCO3)c2c3ccccc3n(C)c2c1=O | -1
O=C(c1cc(Br)ccc1Cl)N1CCC2(CC1)OCCO2 | 8
OC1(c2ccc(F)cc2)CC2CCC(C1)N2Cc1nnnn1C1CCCCC1 (stereo unspecified) | -14
CCC(=NCC1CCCO1)c1c(O)[nH]c(=O)[nH]c1=O (stereo unspecified) | -2
Cc1ccc(-n2c(O)c(C=NC3CCCC3)c(=O)[nH]c2=O)c(C)c1 | -4
CN1CCN(C(=O)COc2ccc(-c3nc4ccccc4s3)cc2)CC1 | 71*
Cc1cccc(N2C(=O)NC(=O)C3(Cc4cc(C)ccc4N(C)C3)C2=O)c1 (stereo unspecified) | 4
C=CCn1c(O)c(C(C)=Nc2ccc(C(=O)OCC)cc2)c(=O)[nH]c1=O | 4
O=c1cccc2n1CC1CC2CN(C(c2cccc(F)c2)c2sc3ncnn3c2O)C1 (stereo unspecified) | 2
CCCCn1c(O)c(C=NCCN2CCCCC2)c(=O)[nH]c1=O | 1
CCCCn1c(O)c(C=NCCCN(CC)CC)c(=O)[nH]c1=O | 4
O=P(CN1CCN(c2ccccc2)CC1)(N1CCCCC1)N1CCCCC1 | 33
C=CCOC(=O)C1=C(C)OC(N)=C(C#N)[C@@]12C(=O)N(CC(N)=O)c1ccccc12 | -2

Compound activity as filed in PubChem BioAssay.
